Inconclusive results are not listed. The source made the active and inactive calls. Calls follow the shape of the dose curve; as a rule, active = well fitted cell-killing curve with a large enough effect; inconclusive = small, poorly fitted or top-dose-only effect, or effect the other way; inactive = flat fitted curve, though single readings scatter.
tested on: JEG-3; test: Primary qHTS to identify gynecologic anti-cancer compounds using libraries of approved drugs and bioactive compounds (AID 1345084); settings: Gynecologic cancer cell panel viability, ATPlite luminescence, 48 h; series mostly up to 57.5 µM; activity change, negative = cytotoxicity: at the top concentration; also: nearly all actives have a fitted effect of over 55% in size
Procedure, shortened: (§1)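 Measured: luminescence after ATPlite addition (15 min, RT). Exposure: 48 h, 37 C, 5% CO2.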
% is scaled to controls: 0 for no effect and ±100 for the full control effect.

Row | Compound | activity change, negative = cytotoxicity
1 | CNC12CC3C[C@@](C)(C1)C[C@](C)(C3)C2 | -6.21% (inactive)
2 | COc1cccc2cc3c(c(O[C@@H]4O[C@H](CO[C@@H]5O[C@H](CO)[C@@H](O)[C@H](O)[C@H]5O)[C@@H](O)[C@H](O)[C@H]4O)c12)C(C)OC3=O (stereo partly specified) | 10.6% [at 25.3 µM] (inactive)
3 | C/C(=C\CC[C@@H](C)[C@H]1CC(O)[C@@]2(C)C3CC[C@H]4C(C)(C)[C@@H](OC5OCC(O)C(O)C5OC5OC(CO)C(O)C(O)C5O)CC[C@@]45C[C@@]35CC(O)[C@]12C)C(=O)O (stereo partly specified) | -15.6% [at 25.3 µM] (inactive)
4 | Cc1ccc(NC(=O)C(=O)NC2CC(C)(C)NC(C)(C)C2)cc1 | -0.0847% (inactive)
5 | C=CC(C)(C)C12C=C(OC)C(=O)N3C(C(C)C)C(=O)NC31N(OC)c1ccccc12 (stereo unspecified) | 8.46% [at 25.3 µM] (inactive)
6 | O=S(=O)(NC1CCC(c2cc(F)ccc2F)(S(=O)(=O)c2ccc(Cl)cc2)CC1)C(F)(F)F (stereo unspecified) | -11.9% (inactive)
7 | CC(C)=CCC[C@](C)(O[C@@H]1O[C@H](CO)[C@@H](O)[C@H](O)[C@H]1O)[C@H]1CC[C@]2(C)[C@@H]1[C@H](O)CC1[C@@]3(C)CC[C@H](O)C(C)(C)C3[C@@H](O[C@@H]3O[C@H](CO)[C@@H](O)[C@H](O)[C@H]3O[C@@H]3OC[C@@H](O)[C@H](O)[C@H]3O)C[C@]12C (stereo partly specified) | -16.8% [at 11.6 µM] (inactive)
8 | CC(=O)OC1CC2(C)C3=CCC4(C)C5C(O)C(O)C(C(C)C)C5(C)CCC4(C)C3CCC2C(C)(C)C1OC1OC(CO)C(O)C(O)C1O (stereo unspecified) | 1.23% [at 25.3 µM] (inactive)
9 | CC1(C)CCCC2(C)C1CC(=O)C13CC(CCC12)C(O)(CO)C3 (stereo unspecified) | -14% [at 38.5 µM] (inactive)
10 | CC1=CC(=O)C2(OC3OC(C)C(O)C(OC(=O)/C=C/c4ccccc4)C3O)C=COC(OC3OC(CO)C(O)C(O)C3O)C12 (stereo unspecified) | 1.21% [at 25.3 µM] (inactive)
11 | C=C(CO)C12OC1C1(C)C(=CC2=O)C(O)C(O)CC1C (stereo unspecified) | 16.1% (inactive)
12 | O=C(CCc1ccccc1)N1CCC(O)(Cn2cnc3cc(Cl)ccc3c2=O)CC1 | -1.46% (inactive)
13 | C=CC(C)(O)CC[C@H]1C(=C)CCC2[C@](C)(C(=O)O)CCC[C@@]21C (stereo partly specified) | -6.77% [at 38.5 µM] (inactive)
14 | C=C1[C@H](OC(C)=O)[C@H]2[C@@H](OC(C)=O)[C@](C)(OC(C)=O)C[C@]2(OC(C)=O)C(=O)[C@H](C)/C=C/C(C)(C)C(=O)[C@H](OC(=O)C(C)CC)[C@H]1OC(C)=O (stereo partly specified) | 13.7% [at 25.3 µM] (inactive)
15 | C=C(C(=O)O)C1CCC2(C)CCC(O)C(C)(O)C2C1 (stereo unspecified) | 17% (inactive)
16 | C[C@@H]1O[C@@H](OC[C@H]2O[C@@H](OC(CCCCc3ccc(O)cc3)CCc3ccc(O)cc3)[C@H](O)[C@@H](O)[C@@H]2O)[C@H](O)[C@H](O)[C@H]1O (stereo partly specified) | -3.16% [at 25.3 µM] (inactive)
17 | COC(=O)c1ccc(OC(CO)C(O)c2ccc(O)c(OC)c2)c(OC)c1 (stereo unspecified) | 13.8% [at 38.5 µM] (inactive)
18 | C/C1=C\C[C@]2(C)C(=O)C(O)=C([C@H](C)CO)[C@H]2C/C=C(\C)[C@@H](O)CC/C(C)=C/CC1 | -1.23% [at 38.5 µM] (inactive)
19 | C=C(C)C1CCC2(C(=O)O)CCC3(C(=O)O)C(CCC4C5(C)CCC(O)C(C)(C(=O)O)C5CCC43C)C12 (stereo unspecified) | -1.42% [at 25.3 µM] (inactive)
20 | O=C(Nc1ccccc1-c1cn2c(CN3CCNCC3)csc2n1)c1ccc2ccccc2n1 | 10.6% (inactive)
21 | COc1c2c(c(CO)c3c1C(=O)OC3)OC1(C)CCC3(O)C(C)(C)OC(=O)CCC3(C)C1C2 (stereo unspecified) | 6.63% [at 25.3 µM] (inactive)
22 | CC(C)C(N)C(=O)OCCOCn1cnc2c(=O)[nH]c(N)nc21 (stereo unspecified) | 7.46% (inactive)
23 | O=C(Nc1ccc(S(=O)(=O)Nc2nccs2)cc1)C(c1ccccc1)c1ccccc1 | -2.37% (inactive)
24 | CN=C(N)NCCCCC/C=C(/C)CC(C)C1OC(=O)C(C)C(O)/C=C/C(C)C(O)CC(O)C(C)C(O)CCC(C)C(O)CC2(O)OC(CC(OC(=O)CC(=O)O)CC(O)CC(O)C(C)C(O)/C(C)=C/CCC1C)CC(O)C2O (stereo unspecified) | 16% [at 11.6 µM] (inactive)
25 | CCOCCn1nc(CC)c2nc(N3CCC(C(=O)O)CC3)nc(Nc3cc(C)ccn3)c21 | -1.56% (inactive)
26 | CC1OC(OC2C(CO)OC(OCC3OC(OC(=O)C45CCC(C)(C)CC4C4=CCC6C7(C)CCC(OC8OC(CO)C(O)C(OC9OC(CO)C(O)C(O)C9O)C8O)C(C)(C)C7CCC6(C)C4(C)CC5)C(O)C(O)C3O)C(O)C2O)C(O)C(O)C1OC1OC(CO)C(O)C(O)C1O (stereo unspecified) | 7.02% [at 6.55 µM] (inactive)
27 | O=c1[nH]ccc2cc(OC3CCNCC3)ccc12 | -18.6% (inactive)

tested on: OV90; test: as above; settings: Gynecologic cancer cell panel viability, ATPlite luminescence, 48 h; series mostly up to 57.5 µM; activity change, negative = cytotoxicity: at the top concentration
Procedure, shortened: as §1

Row | Compound | activity change, negative = cytotoxicity
28 | CC(=O)C12OC(C)(C)OC1CC1C3CCC4=CC(=O)C=CC4(C)C3(F)C(O)CC12C (stereo unspecified) | 7.08% (inactive)
29 | COC(=O)C1=CO[C@@H](O[C@@H]2O[C@H](CO[C@@H]3O[C@H](COC(=O)/C=C/c4cc(OC)c(O)c(OC)c4)[C@@H](O)[C@H](O)[C@H]3O)[C@@H](O)[C@H](O)[C@H]2O)[C@@H]2C(CO)=CC[C@H]12 | -1.26% [at 25.3 µM] (inactive)
30 | CC1=C2C3OC(=O)C(C)C3(O)CCC2(C)CCC1O (stereo unspecified) | 5.72% (inactive)
31 | COc1ccccc1Oc1ccc(N(Cc2cccnc2)S(=O)(=O)CC(F)(F)F)cc1 | 3.68% (inactive)
32 | O=C(/C=C/c1ccc(O)cc1)N[C@@H](Cc1ccc(O)cc1)C(=O)O | 10.7% [at 38.5 µM] (inactive)
33 | CC1=C(C)C(=O)OC(C(C)C2CCC3C4C5OC5C5(O)CC(OC6OC(CO)C(OC7OC(C)C(O)C(O)C7O)C(O)C6O)CC(O)C5(C)C4CCC23C)C1 (stereo unspecified) | 7.48% [at 25.3 µM] (inactive)
34 | C=C[C@H]1CN2CC[C@H]1C[C@@H]2C(O)c1ccnc2ccc(OC)cc12 (stereo partly specified) | -8.45% [at 38.5 µM] (inactive)
35 | C=C[C@H]1C(O[C@@H]2O[C@H](CO)[C@@H](O)[C@H](O)[C@H]2O)OC=C2C(=O)N3CCc4c([nH]c5ccccc45)C3CC21 (stereo partly specified) | -2.12% [at 25.3 µM] (inactive)
36 | O=C(O)/C=C/c1ccc(O)c(O[C@@H]2O[C@H](CO)[C@@H](O)[C@H](O)[C@H]2O)c1 | 3.74% [at 38.5 µM] (inactive)
37 | C=C(C(=O)O)C1CC(O)C2(C)CCCC(=C)C2C1 (stereo unspecified) | -6.23% (inactive)
38 | CC1CCC2(C(=O)O)CCC3(C)C(=CCC4C5(C)CCC(OC(=O)/C=C/c6ccccc6)C(C)(C)C5CCC43C)C2C1C (stereo unspecified) | 0.597% [at 25.3 µM] (inactive)
39 | C=C[C@H]1[C@H](O[C@@H]2O[C@H](CO)[C@@H](O)[C@H](O)[C@H]2O)OC=C(C(=O)OC)[C@H]1CC(=O)O | -10.4% [at 38.5 µM] (inactive)
40 | CNC12CC3C[C@@](C)(C1)C[C@](C)(C3)C2 | -28.3% (inactive)
41 | COc1cccc2cc3c(c(O[C@@H]4O[C@H](CO[C@@H]5O[C@H](CO)[C@@H](O)[C@H](O)[C@H]5O)[C@@H](O)[C@H](O)[C@H]4O)c12)C(C)OC3=O (stereo partly specified) | 11.4% [at 25.3 µM] (inactive)
42 | C/C(=C\CC[C@@H](C)[C@H]1CC(O)[C@@]2(C)C3CC[C@H]4C(C)(C)[C@@H](OC5OCC(O)C(O)C5OC5OC(CO)C(O)C(O)C5O)CC[C@@]45C[C@@]35CC(O)[C@]12C)C(=O)O (stereo partly specified) | -7.82% [at 25.3 µM] (inactive)
43 | Cc1ccc(NC(=O)C(=O)NC2CC(C)(C)NC(C)(C)C2)cc1 | 1.83% (inactive)
44 | C=CC(C)(C)C12C=C(OC)C(=O)N3C(C(C)C)C(=O)NC31N(OC)c1ccccc12 (stereo unspecified) | 4.02% [at 25.3 µM] (inactive)
45 | O=S(=O)(NC1CCC(c2cc(F)ccc2F)(S(=O)(=O)c2ccc(Cl)cc2)CC1)C(F)(F)F (stereo unspecified) | -5% (inactive)
46 | CC(C)=CCC[C@](C)(O[C@@H]1O[C@H](CO)[C@@H](O)[C@H](O)[C@H]1O)[C@H]1CC[C@]2(C)[C@@H]1[C@H](O)CC1[C@@]3(C)CC[C@H](O)C(C)(C)C3[C@@H](O[C@@H]3O[C@H](CO)[C@@H](O)[C@H](O)[C@H]3O[C@@H]3OC[C@@H](O)[C@H](O)[C@H]3O)C[C@]12C (stereo partly specified) | -3.26% [at 11.6 µM] (inactive)
47 | CC(=O)OC1CC2(C)C3=CCC4(C)C5C(O)C(O)C(C(C)C)C5(C)CCC4(C)C3CCC2C(C)(C)C1OC1OC(CO)C(O)C(O)C1O (stereo unspecified) | 8.05% [at 25.3 µM] (inactive)

Row | Compound | activity change, negative = cytotoxicity
48 | CC1(C)CCCC2(C)C1CC(=O)C13CC(CCC12)C(O)(CO)C3 (stereo unspecified) | -25.7% [at 38.5 µM] (inactive)
49 | CC1=CC(=O)C2(OC3OC(C)C(O)C(OC(=O)/C=C/c4ccccc4)C3O)C=COC(OC3OC(CO)C(O)C(O)C3O)C12 (stereo unspecified) | 22.9% [at 25.3 µM] (inactive)
50 | C=C(CO)C12OC1C1(C)C(=CC2=O)C(O)C(O)CC1C (stereo unspecified) | 18.1% (inactive)
51 | O=C(CCc1ccccc1)N1CCC(O)(Cn2cnc3cc(Cl)ccc3c2=O)CC1 | -2.36% (inactive)
52 | C=CC(C)(O)CC[C@H]1C(=C)CCC2[C@](C)(C(=O)O)CCC[C@@]21C (stereo partly specified) | 2.38% [at 38.5 µM] (inactive)
53 | C=C1[C@H](OC(C)=O)[C@H]2[C@@H](OC(C)=O)[C@](C)(OC(C)=O)C[C@]2(OC(C)=O)C(=O)[C@H](C)/C=C/C(C)(C)C(=O)[C@H](OC(=O)C(C)CC)[C@H]1OC(C)=O (stereo partly specified) | -9.16% [at 25.3 µM] (inactive)
54 | C=C(C(=O)O)C1CCC2(C)CCC(O)C(C)(O)C2C1 (stereo unspecified) | 17.1% (inactive)
55 | C[C@@H]1O[C@@H](OC[C@H]2O[C@@H](OC(CCCCc3ccc(O)cc3)CCc3ccc(O)cc3)[C@H](O)[C@@H](O)[C@@H]2O)[C@H](O)[C@H](O)[C@H]1O (stereo partly specified) | -0.822% [at 25.3 µM] (inactive)
56 | COC(=O)c1ccc(OC(CO)C(O)c2ccc(O)c(OC)c2)c(OC)c1 (stereo unspecified) | 0.183% [at 38.5 µM] (inactive)
57 | C/C1=C\C[C@]2(C)C(=O)C(O)=C([C@H](C)CO)[C@H]2C/C=C(\C)[C@@H](O)CC/C(C)=C/CC1 | 9.35% [at 38.5 µM] (inactive)
58 | C=C(C)C1CCC2(C(=O)O)CCC3(C(=O)O)C(CCC4C5(C)CCC(O)C(C)(C(=O)O)C5CCC43C)C12 (stereo unspecified) | -0.0003% [at 25.3 µM] (inactive)
59 | O=C(Nc1ccccc1-c1cn2c(CN3CCNCC3)csc2n1)c1ccc2ccccc2n1 | -2.32% (inactive)
60 | COc1c2c(c(CO)c3c1C(=O)OC3)OC1(C)CCC3(O)C(C)(C)OC(=O)CCC3(C)C1C2 (stereo unspecified) | 12.1% [at 25.3 µM] (inactive)
61 | CC(C)C(N)C(=O)OCCOCn1cnc2c(=O)[nH]c(N)nc21 (stereo unspecified) | 7.27% (inactive)
62 | O=C(Nc1ccc(S(=O)(=O)Nc2nccs2)cc1)C(c1ccccc1)c1ccccc1 | 8.46% (inactive)
63 | CN=C(N)NCCCCC/C=C(/C)CC(C)C1OC(=O)C(C)C(O)/C=C/C(C)C(O)CC(O)C(C)C(O)CCC(C)C(O)CC2(O)OC(CC(OC(=O)CC(=O)O)CC(O)CC(O)C(C)C(O)/C(C)=C/CCC1C)CC(O)C2O (stereo unspecified) | 7.81% [at 11.6 µM] (inactive)
64 | CCOCCn1nc(CC)c2nc(N3CCC(C(=O)O)CC3)nc(Nc3cc(C)ccn3)c21 | 6.2% (inactive)
65 | CC1OC(OC2C(CO)OC(OCC3OC(OC(=O)C45CCC(C)(C)CC4C4=CCC6C7(C)CCC(OC8OC(CO)C(O)C(OC9OC(CO)C(O)C(O)C9O)C8O)C(C)(C)C7CCC6(C)C4(C)CC5)C(O)C(O)C3O)C(O)C2O)C(O)C(O)C1OC1OC(CO)C(O)C(O)C1O (stereo unspecified) | 6.18% [at 6.55 µM] (inactive)
66 | O=c1[nH]ccc2cc(OC3CCNCC3)ccc12 | -14.9% (inactive)

Source: PubChem BioAssay (NCATS)
